Laboratory results from PubChem BioAssay (NCATS).
Records with an inconclusive call do not appear. The source made the active and inactive calls. Unless noted, the call rests on the fitted dose curve; in most records, active means well fitted curve in the direction sought with a large enough effect; inconclusive means small, poorly fitted or top-dose-only effect, or another doubt; inactive means no such curve, though single readings can be large; an effect the other way counts as inactive or inconclusive.

Tests used:
[1] = Cell Viability - BJ (AID 421; calls by dose curve;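 further: potency means the concentration at half of the fitted maximal effect; cells exposed to compound for 40 hours at 37 °C before readout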); settings: BJ fibroblast viability, qHTS
Method in brief: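 Quantitative HTS: ATP depletion in BJ cells after 40 hr compound exposure in complete culture medium, detected with CellTiter-Glo; AC50 from standard Hill fits.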

[2] = Cell Viability - Jurkat (AID 426;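 active means dose-dependent loss of cell ATP signal giving a full or clear fitted curve, ranked by lower potency value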;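 further: potency means the concentration at half of the fitted maximal effect; cells exposed to compound for 40 hours at 37 °C before ATP read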); settings: qHTS
Method in brief: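 Seed 5000 Jurkat E6-1 cells/well; add compound; incubate 40 hr at 37 °C; add CellTiter-Glo; wait 20 min at room temperature; read luminescence. Fit concentration-response with Hill equation for AC50.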

[3] = Cell Viability - Hek293 (AID 427;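 active means compounds whose dose-response curve shows a full or clear partial loss of cell viability, called from curve shape rather than a numeric limit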;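 further: potency means the concentration at half of the fitted maximal effect; cells exposed to compound for 40 hours at 37 °C before reading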); settings: qHTS
Method in brief: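 AC50 values derive from Hill-modelled concentration-response of ATP-based luminescence, normalized between DMSO-only and 100 uM tamoxifen controls. Cells were exposed in complete culture medium for 40 hr at 37 °C before detection.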

[4] = Cell Viability - HepG2 (AID 433; calls by dose curve;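 further: potency means the concentration at half of the fitted maximal effect; cells exposed to compound for 40 hours; potency for ATP loss meaning cytotoxicity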); settings: qHTS
Method in brief: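 Cytotoxicity read as ATP loss (CellTiter-Glo luminescence) after 40 hr compound exposure of HepG2, 1500 cells/well, 37 °C. AC50 by Hill equation; 0% set by DMSO, 100% inhibition by 100 uM tamoxifen.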

[5] = Cell Viability - MRC5 (AID 434; calls by dose curve;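 further: potency means the concentration at half of the fitted maximal effect; cells exposed to compound for 40 hours at 37 °C; potency reflects cytotoxicity seen as loss of intracellular ATP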); settings: MRC5 lung fibroblast viability, qHTS
Method in brief: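 qHTS cytotoxicity in human lung fibroblast MRC5 cells; 40 hr treatment, 37 °C; cellular ATP by luciferase luminescence; DMSO = 0%, 100 uM tamoxifen = 100% inhibition; Hill-fit AC50.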

[6] = Cell Viability - SK-N-SH (AID 435; calls by dose curve; further: potency means the concentration at half of the fitted maximal effect); settings: SK-N-SH neuroblastoma cell viability qHTS
Method in brief: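 qHTS cytotoxicity: CellTiter-Glo ATP luminescence after 40 h compound exposure of human neuroblastoma SK-N-SH cells at 37 °C. AC50 derived by Hill-equation fitting, with DMSO as basal and 100 uM tamoxifen as full inhibition.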

[7] = target: Mitogen-activated protein kinase 10 (Mus musculus) (UniProt Q61831); test: JNK3 AlphaScreen Assay (AID 530; active means well fitted curve in either direction with a large enough effect, not every such curve was filed as active;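 further: kinase came from lysate of stimulated human HepG2 cells; signal reports phosphorylation of biotinylated GST-cJun 1-79 at Ser73 with 10 µM ATP; on the % scale 0 is the no-effect control and ±100 the full control effect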); settings: JNK3 lysate, c-Jun phosphorylation; series mostly up to 57.1 µM
Method in brief: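 Room-temperature AlphaScreen kinase assay; pre-activated HepG2 lysate as JNK3 source, biotin-GST-cJun(1-79) substrate, 10 uM ATP, compound 15 min preincubation.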

[8] = Cell Viability - N2a (AID 540); settings: N2a mouse neuroblastoma cell viability; activity change, negative = cytotoxicity: at 92.2 µM (top of the series);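 further: plate controls were DMSO alone for no effect and tamoxifen control for full effect; nearly all actives have a fitted effect of over 45% in size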
Method in brief: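 First, 1500 N2a cells per well incubate 5 hr at 37 °C; next, compounds are added and incubated 40 hr at 37 °C; finally CellTiter-Glo is added and luminescence read after 20 min, with AC50 derived by Hill modeling.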

[9] = Cell Viability - HUV-EC-C (AID 542); settings: HUV-EC-C endothelial cell viability, qHTS; series mostly up to 92.2 µM;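 further: cells exposed to compound for 40 hours; on the % scale 0 is the no-effect control and ±100 the full control effect; nearly all actives have a fitted effect of over 35% in size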
Method in brief: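 Decrease in cellular ATP, quantified by luciferase luminescence, reflects toxicity in normal human vascular endothelial HUV-EC-C cells given compound for 40 hr in complete culture medium. Values are AC50s from concentration-response curves.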

[10] = Cell Viability - H-4-II-E (AID 543); settings: H-4-II-E rat hepatoma viability; series mostly up to 92.2 µM;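 further: cells exposed to compound for 40 hours; on the % scale 0 is the no-effect control and ±100 the full control effect; nearly all actives have a fitted effect of over 35% in size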
Method in brief: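 Here, cytotoxicity is measured in the rat hepatoma line H-4-II-E as loss of intracellular ATP after 40 hr compound treatment, detected by luciferase luminescence.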

[11] = Cell Viability - SH-SY5Y (AID 544); settings: SH-SY5Y neuroblastoma cell viability; viability change, negative = cytotoxic: at 92.2 µM (top of the series);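 further: cells exposed to compound for 40 hours; nearly all actives have a fitted effect of over 55% in size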
Method in brief: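 Cytotoxicity is scored as a concentration-dependent fall in intracellular ATP in human SH-SY5Y cells treated 40 hr in complete culture medium. Potency is expressed as AC50 from a Hill equation fit.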

[12] = Cell Viability - Renal Proximal Tubule (AID 545); settings: renal proximal tubule cells viability, primary cells of rat origin; series mostly up to 91.7 µM;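 further: cells exposed to compound for 40 hours; nearly all actives have a fitted effect of over 40% in size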
Method in brief: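 Viability taken as intracellular ATP (CellTiter-Glo luminescence) after 40 hr, 37 °C compound treatment of primary proximal tubule cells from rat kidney, 1000 cells/well; Hill-equation fits of qHTS concentration-response data gave AC50.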

[13] = Cell Viability - Mesenchymal (AID 546); settings: mesenchymal cells viability, qHTS; series mostly up to 91.7 µM;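 further: cells exposed to compound for 40 hours before reading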
Method in brief: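 AC50 values reflect the drop in intracellular ATP in a human kidney mesenchymal line derived from normal glomeruli. Treatment lasts 40 hr at 37 °C in complete medium, and the signal comes from CellTiter-Glo luminescence.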

[14] = Cellular Toxicity (caspase-3) HepG2 (AID 654); settings: HepG2 caspase-3 activation, luminescence; series mostly up to 92.2 µM;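 further: cells exposed to compound for 16 hours before reading; 0% = DMSO alone and 100% = caspase signal from 100 µM tamoxifen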
Method in brief: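 qHTS, HepG2, 1500 cells/well, complete medium; cpd 16 h 37 °C; Caspase-Glo 3/7, 20 min RT; lum. Norm: DMSO vs 100 uM tamoxifen; AC50 Hill fit.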

[15] = Cellular Toxicity (caspase-3) Jurkat (AID 655); settings: Jurkat caspase-3 activation, luminescence; caspase-3 activation: at 92.2 µM (top of the series), DMSO = 0%, tamoxifen = 100%;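 further: cells exposed to compound for 16 h at 37 °C before reading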
Method in brief: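 Luminescent Caspase-Glo 3/7 read-out (20 min, room temperature) after 16 h compound treatment at 37 C of 5000 Jurkat cells per well. AC50 derived by Hill-equation fitting, scaled between DMSO basal and 100 uM tamoxifen stimulation.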

[16] = Cellular Toxicity (caspase-3) HUV-EC-C (AID 656); settings: HUV-EC-C cells, caspase-3 activation (apoptosis), vehicle = 0, 100 µM tamoxifen = 100%; series mostly up to 92.2 µM
Method in brief: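 Luminescent Caspase-Glo 3/7 readout after 16 h, 37 °C compound exposure of HUV-EC-C endothelial cells, 1000 per well, complete medium. AC50 derived by Hill fitting, with DMSO as baseline and 100 uM tamoxifen as full activation.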

[17] = Cellular Toxicity (caspase-3) SHSY5Y (AID 657); settings: SH-SY5Y caspase-3 activation, DMSO zero, 10 µM staurosporine = 100%; series mostly up to 91.7 µM
Method in brief: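 Luminescent Caspase-Glo 3/7 read-out, 1 hr room temperature, follows 16 hours of compound treatment of SH-SY5Y cells at 37 °C. Normalization: DMSO basal, 10 uM staurosporine as 100%; AC50 values from Hill-equation concentration-response fits.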

[18] = Cellular Toxicity (caspase-3) BJ (AID 658); settings: BJ fibroblasts, luminescence, normalized: DMSO 0%, staurosporine 100%; series mostly up to 91.7 µM
Method in brief: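 Readout: Caspase-Glo 3/7 luminescence increase in BJ cells after 16 hr treatment at 37 °C. Staurosporine and tamoxifen served as positive controls; AC50 values came from Hill modelling of data normalized to DMSO and 10 uM staurosporine.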

[19] = Cellular Toxicity (caspase-3) MRC-5 (AID 659); settings: MRC-5 cells, luminescence, normalized: DMSO 0%, 10 µM staurosporine 100%; series mostly up to 91.7 µM
Method in brief: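 Concentration-dependent caspase 3/7 activation is measured in human normal lung fibroblasts (MRC-5) following 16-hour treatment. AC50 values come from standard Hill-equation modeling of luminescence normalized to DMSO and 10 uM staurosporine.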

[20] = Cell Viability - NIH 3T3 (AID 541); settings: NIH 3T3 cell viability, qHTS; activity change, negative = cytotoxicity: at 92.2 µM (top of the series);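 further: cells exposed to compound for 40 hours; plate controls were DMSO alone for no effect and tamoxifen positive control for full effect; nearly all actives have a fitted effect of over 25% in size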
Method in brief: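 AC50 values reflect concentration-dependent loss of intracellular ATP in NIH 3T3 cells after 40 hr treatment in complete culture medium, quantified by luciferase-based luminescence.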

C/C(C=O)=C/c1ccccc1
inactive: Potency [1] > 92 µM | Potency [2] > 92 µM | Potency [3] > 92 µM | Potency [4] > 92 µM | Potency [5] > 92 µM | Potency [6] > 92 µM | outcome [7] | activity change, negative = cytotoxicity [8] -1.48% | Potency [9] | Potency [10] | Potency [11] | Potency [12] | Potency [13] | Potency [14] | caspase-3 activation [15] -0.305% | outcome [16] | outcome [17] | outcome [18] | outcome [19]

CCOCCOCC
inactive: Potency [1] > 92 µM | Potency [2] > 92 µM | Potency [3] > 92 µM | Potency [4] > 92 µM | Potency [5] > 92 µM | Potency [6] > 92 µM | outcome [7] | activity change, negative = cytotoxicity [8] -1.44% | Potency [9] | Potency [10] | Potency [11] | Potency [12] | Potency [13] | Potency [14] | caspase-3 activation [15] 1.67% | outcome [16] | outcome [17] | outcome [18] | outcome [19]

COc1ccc(OC)cc1
inactive: Potency [1] > 92 µM | Potency [2] > 92 µM | Potency [3] > 92 µM | Potency [4] > 92 µM | Potency [5] > 92 µM | Potency [6] > 92 µM | outcome [7] | activity change, negative = cytotoxicity [8] 0.243% | Potency [20] | Potency [9] | Potency [11] | Potency [12] | Potency [14] | caspase-3 activation [15] 0.323% | outcome [16] | outcome [17] | outcome [18] | outcome [19]

Clc1ccccn1
inactive: Potency [1] > 92 µM | Potency [2] > 92 µM | Potency [3] > 92 µM | Potency [4] > 92 µM | Potency [5] > 92 µM | Potency [6] > 92 µM | outcome [7] | activity change, negative = cytotoxicity [8] -19.1% | Potency [20] | Potency [9] | Potency [11] | Potency [13] | Potency [14] | caspase-3 activation [15] -1.1% | outcome [16] | outcome [18] | outcome [19]

CCCCC(C=O)CC (stereo unspecified)
inactive: Potency [1] > 92 µM | Potency [2] > 92 µM | Potency [3] > 92 µM | Potency [4] > 92 µM | Potency [5] > 92 µM | Potency [6] > 92 µM | outcome [7] | activity change, negative = cytotoxicity [8] 2.46% | Potency [20] | Potency [9] | Potency [11] | Potency [12] | Potency [13] | Potency [14] | caspase-3 activation [15] -0.967% | outcome [16] | outcome [17] | outcome [18] | outcome [19]

CCNc1cc(O)ccc1C
inactive: Potency [1] > 92 µM | Potency [2] > 92 µM | Potency [3] > 92 µM | Potency [4] > 92 µM | Potency [5] > 92 µM | Potency [6] > 92 µM | outcome [7] | activity change, negative = cytotoxicity [8] 4.09% | Potency [20] | Potency [9] | Potency [10] | Potency [12] | Potency [13] | Potency [14] | outcome [16] | outcome [17] | outcome [18] | outcome [19]

C=CCCCC
inactive: Potency [1] > 92 µM | Potency [2] > 92 µM | Potency [3] > 92 µM | Potency [4] > 92 µM | Potency [5] > 92 µM | Potency [6] > 92 µM | outcome [7] | activity change, negative = cytotoxicity [8] 6.23% | Potency [20] | Potency [9] | Potency [10] | Potency [11] | Potency [13] | Potency [14] | caspase-3 activation [15] 0.169% | outcome [16] | outcome [17] | outcome [18] | outcome [19]

Cc1cccc2cccnc12
inactive: Potency [1] > 92 µM | Potency [2] > 92 µM | Potency [3] > 92 µM | Potency [4] > 92 µM | Potency [5] > 92 µM | Potency [6] > 92 µM | outcome [7] | activity change, negative = cytotoxicity [8] -0.348% | Potency [20] | Potency [9] | Potency [10] | Potency [11] | Potency [14] | caspase-3 activation [15] -0.137% | outcome [16] | outcome [17] | outcome [18]
